The source of these data is the supplement of paper PMC9492666.

Structures can show the parent of a compound that is named as a salt.
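Also: viability read by CCK-8 kit in 96-well plates, part of a combination screen pairing lipid-metabolism-targeting compounds with erastin.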

In the experiment the test system is HCC1937. The experiment in a line: relative cell viability, compound + erastin, vs DMSO (fraction of DMSO control); higher = less growth inhibition. The note with it: 72 h.
`O=C(c1c2ccccc2cc2ccccc12)N1CCC(N2CCC[C@@H](C(=O)N3CCOCC3)C2)CC1` + CCOc1ccccc1-n1c(C(C)N2CCN(C(=O)COc3ccc(Cl)cc3)CC2)nc2ccccc2c1=O [erastin]: the relative cell viability stood at 0.514. In the case of `COc1ccc2c(c1)c(CC(=O)O)c(C)n2C(=O)c1ccc(Cl)cc1` [Indometacin] + CCOc1ccccc1-n1c(C(C)N2CCN(C(=O)COc3ccc(Cl)cc3)CC2)nc2ccccc2c1=O [erastin] it was 0.941. In the case of `O=C(Nc1cccnn1)N1CCC(=Cc2cccc(Oc3ccc(C(F)(F)F)cn3)c2)CC1` + CCOc1ccccc1-n1c(C(C)N2CCN(C(=O)COc3ccc(Cl)cc3)CC2)nc2ccccc2c1=O [erastin] it was 0.667; in that of `O=C1C=CC[C@@H]2[C@H]3CCCN4CCC[C@@H](CN12)[C@@H]34` [Sophocarpine] + CCOc1ccccc1-n1c(C(C)N2CCN(C(=O)COc3ccc(Cl)cc3)CC2)nc2ccccc2c1=O [erastin], 0.705. Under `NC(CO)C(=O)O` (racemic) [DL-Serine] + CCOc1ccccc1-n1c(C(C)N2CCN(C(=O)COc3ccc(Cl)cc3)CC2)nc2ccccc2c1=O [erastin] stands 0.667; under `CC[C@H]1[C@@H](O)[C@@H]2[C@H](CC[C@]3(C)[C@@H]([C@H](C)CCC(=O)O)CC[C@@H]23)[C@@]2(C)CC[C@@H](O)C[C@@H]12` [Obeticholic Acid] + CCOc1ccccc1-n1c(C(C)N2CCN(C(=O)COc3ccc(Cl)cc3)CC2)nc2ccccc2c1=O [erastin], 0.616; under `CC1(C)CC[C@]2(C(=O)O[C@@H]3O[C@H](CO)[C@@H](O)[C@H](O)[C@H]3O)CC[C@]3(C)C(=CC[C@@H]4[C@@]5(C)CC[C@H](O[C@@H]6O[C@H](C(=O)O)[C@@H](O)[C@H](O)[C@H]6O[C@@H]6O[C@H](CO)[C@@H](O)[C@H](O)[C@H]6O)C(C)(C)[C@@H]5CC[C@]43C)[C@@H]2C1` [Ginsenoside Ro] + CCOc1ccccc1-n1c(C(C)N2CCN(C(=O)COc3ccc(Cl)cc3)CC2)nc2ccccc2c1=O [erastin], 0.703.

With `COc1ccc([C@@H]2OC[C@H]3[C@@H]2CO[C@@H]3c2ccc(O[C@@H]3O[C@H](CO)[C@@H](O)[C@H](O)[C@H]3O)c(OC)c2)cc1OC` [Forsythin] + CCOc1ccccc1-n1c(C(C)N2CCN(C(=O)COc3ccc(Cl)cc3)CC2)nc2ccccc2c1=O [erastin], the relative cell viability is 0.718. Consider `CCCc1c(OCCCOc2ccc(OCC(=O)O)cc2)ccc(C(C)=O)c1O` + CCOc1ccccc1-n1c(C(C)N2CCN(C(=O)COc3ccc(Cl)cc3)CC2)nc2ccccc2c1=O [erastin], for which the relative cell viability came to 0.752. With `C=C(C)[C@@H]1CC[C@]2(CO)CC[C@]3(C)[C@H](CC[C@@H]4[C@@]5(C)CC[C@H](O)C(C)(C)[C@@H]5CC[C@]43C)[C@@H]12` [Betulin] + CCOc1ccccc1-n1c(C(C)N2CCN(C(=O)COc3ccc(Cl)cc3)CC2)nc2ccccc2c1=O [erastin], the relative cell viability is 0.524. Take `COc1ccc2[nH]cc(CCNC(C)=O)c2c1` [Melatonine] + CCOc1ccccc1-n1c(C(C)N2CCN(C(=O)COc3ccc(Cl)cc3)CC2)nc2ccccc2c1=O [erastin]: the relative cell viability is 0.585.

Regarding `CC[C@@H]1/C=C(\C)C[C@H](C)C[C@H](OC)[C@H]2O[C@@](O)(C(=O)C(=O)N3CCCC[C@H]3C(=O)O[C@H](/C(C)=C/[C@@H]3CC[C@@H](O)[C@H](OC)C3)[C@H](C)[C@@H](O)CC1=O)[C@H](C)C[C@@H]2OC` [Ascomycin] + CCOc1ccccc1-n1c(C(C)N2CCN(C(=O)COc3ccc(Cl)cc3)CC2)nc2ccccc2c1=O [erastin], the relative cell viability was 0.086. In the case of `CC(C)OC(=O)CCC/C=C\C[C@@H]1[C@@H](CC[C@@H](O)CCc2ccccc2)[C@H](O)C[C@@H]1O` [Latanoprost] + CCOc1ccccc1-n1c(C(C)N2CCN(C(=O)COc3ccc(Cl)cc3)CC2)nc2ccccc2c1=O [erastin] it was 1.

Consider `COc1ccc(/C=C/c2cc(O)cc(O[C@@H]3O[C@H](CO)[C@@H](O)[C@H](O)[C@H]3O)c2)cc1` [Deoxyrhapontin] + CCOc1ccccc1-n1c(C(C)N2CCN(C(=O)COc3ccc(Cl)cc3)CC2)nc2ccccc2c1=O [erastin], for which the relative cell viability is 0.576. Regarding `N#Cc1c(O)c2c(-c3ccc(-c4ccccc4O)cc3)csc2[nH]c1=O` + CCOc1ccccc1-n1c(C(C)N2CCN(C(=O)COc3ccc(Cl)cc3)CC2)nc2ccccc2c1=O [erastin], the relative cell viability was found to be 0.521. Under `OC[C@H]1O[C@@H](Oc2cc(O)cc(/C=C/c3ccc(O)cc3)c2)[C@H](O)[C@@H](O)[C@@H]1O` [Polydatin] + CCOc1ccccc1-n1c(C(C)N2CCN(C(=O)COc3ccc(Cl)cc3)CC2)nc2ccccc2c1=O [erastin] stands 0.78; under `O=C(CBr)c1ccc(O)cc1` [PTP Inhibitor I] + CCOc1ccccc1-n1c(C(C)N2CCN(C(=O)COc3ccc(Cl)cc3)CC2)nc2ccccc2c1=O [erastin], 0.717. In the case of `CN(CCOc1ccc(CC2SC(=O)NC2=O)cc1)c1ccccn1` (stereo not given) [Rosiglitazone maleate] + CCOc1ccccc1-n1c(C(C)N2CCN(C(=O)COc3ccc(Cl)cc3)CC2)nc2ccccc2c1=O [erastin] it was 0.824; in that of `CN(C)c1cccc(-c2c3c(=O)n(-c4ccccc4Cl)[nH]c3cc(=O)n2C)c1` + CCOc1ccccc1-n1c(C(C)N2CCN(C(=O)COc3ccc(Cl)cc3)CC2)nc2ccccc2c1=O [erastin], 0.61; in that of `CN(C)CCOC(=O)COc1ccc(Cl)cc1` [Meclofenoxate hydrochloride] + CCOc1ccccc1-n1c(C(C)N2CCN(C(=O)COc3ccc(Cl)cc3)CC2)nc2ccccc2c1=O [erastin], 0.693.
